# Experimental data as given in ChEMBL document CHEMBL1157539, “Thousands of chemical starting points for antimalarial lead identification” (Nature, 2010).
# Test system: HepG2
# Assay: GSK_TCMDC: Percent inhibition of human HepG2 cell line. Test compounds present at 10uM.
# Format: functional
row,SMILES,Inhibition
1,CC(=O)c1ccc(-c2cccc3c(CC(=O)Nc4ccc5nccc(N6CCN(C)CC6)c5c4)cccc23)cc1,3%
2,O=C(Nc1ccccc1)N(Cc1cccc(-c2ccc(CNCc3ccc4c(c3)OCO4)cc2)c1)C1CCN(Cc2ccccc2)CC1.O=C(O)C(F)(F)F,27%
3,Cc1cc(CNCCCCCCCNCc2ccc(-c3ccccc3)cc2)ccc1O,49%
4,O=C1NC(=S)N/C1=C/C=C/c1ccc([N+](=O)[O-])o1,7%
5,COc1cccc2sc(N3CCN(C(=O)c4ccc([N+](=O)[O-])o4)CC3)nc12,0%
6,Cc1cc(NC(=O)Nc2ccc3nccc(N4CCN(C)CC4)c3c2)ccc1Br,31%
7,CCCCN1CCN(CCCNc2c3ccccc3nc3ccccc23)CC1.Cl,26%
8,c1ccc2c(NCCc3c[nH]cn3)c3ccccc3nc2c1,20%
9,COc1ccc(C2SCC(=O)N2CCc2ccc(OC)c(OC)c2)cc1 (stereo not given),19%
10,Cl.c1cc(CNC2Cc3ccccc3C2)cc(-c2cnc(N3CCNCC3)nc2)c1,43%
11,CS(=O)(=O)c1ccc(CNCc2ccc(-c3ccc(-c4nc5cc(F)ccc5[nH]4)s3)cc2)cc1.O=C(O)C(F)(F)F,22%
12,COc1ccc(-c2ccc3c(-c4cccc(S(C)(=O)=O)c4)cnc(N)c3c2)cc1,41%
13,CCCC(C(=O)OCCN(CC)CC)(c1ccc(Cl)cc1)c1ccc(Cl)cc1.Cl,7%
14,Oc1cc(Nc2ccnc3cc(-c4cccc(CN5CCOCC5)c4)ccc23)c(F)cc1Cl,12%
15,O=C(CCCCCNC(=O)c1ccc(O)c(-c2ccc(Cl)c(Cl)c2)c1)NCCN1CCCC1,0%
